A short description of assay [1]: U-118MG Cancer Cell Toxicity qHTS against the NCATS CANVASS Library (AID 1347351). Further: series mostly up to about 38 µM. Put shortly:
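1000 cells/well seeded and rested 4 h at 37 °C before pin transfer of compounds in an 11-pnt series. Exposure 72 h at 37 °C/5% CO2; viability by CellTiter-Glo luminescence after 15 min at room temperature.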

Assay [2] is described as follows: HPAF-II 24hr Apoptosis Induction qHTS against the NCATS CANVASS Library (AID 1347356). Put shortly: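 Apoptosis induction in HPAF-II pancreatic cancer cells is measured as caspase-3/7 luminescence after a 24-hour exposure to compounds.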
(In general: qHTS replaces the single test concentration by a dilution series.)

The nature of assay [3]: HEK293 18hr Apoptosis Induction qHTS against the NCATS CANVASS Library (AID 1347357). Summed up:
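Natural products applied to HEK293 for 18 hr; Caspase-Glo 3/7 readout.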

Assay [4] in a line: HPAF-II 18hr Apoptosis Induction qHTS against the NCATS CANVASS Library (AID 1347360). Summed up: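 Luminescent DEVD-substrate signal, proportional to caspase activity, is measured in HPAF-II cells after 18-hour treatment across a concentration series; doxorubicin serves as control.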
Assay [5] is described as follows: HEK293 12hr Apoptosis Induction qHTS against the NCATS CANVASS Library (AID 1347361). Summed up: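 Luminescent caspase-3/7 signal, proportional to enzyme activity, was recorded from HEK293 cultures in DMEM + 10% FBS treated for 12 hours with titrated natural products (11 points). Doxorubicin (0.1nM - 4uM) served as control.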
The subject of assay [6] is NAD(P)H diaphorase (Clostridium kluyveri). Kind of assay: Diaphorse counterscreen qHTS: Assay Interference Panel against the NCATS CANVASS Library (AID 1347362). Summed up:
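Clostridium kluyveri diaphorase in PBS + 0.01% Tween-20 preincubated 15 min with compounds. Resazurin and NADH then added for 5 min at room temperature in the dark; resorufin fluorescence read (ex 525, em 598).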

A short description of assay [7]: KB-3-1 Cancer Cell Toxicity qHTS against the NCATS CANVASS Library (AID 1347366). Further: nearly all actives have a fitted effect of over 75% in size. Summed up:
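Cytotoxicity toward KB-3-1 cells (500/well, DMEM + 10% FBS) was scored by CellTiter-Glo luminescence following 72 hr exposure at 37C, with bortezomib titrated as control.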

The nature of assay [8]: MCF7 Cancer Cell Toxicity qHTS against the NCATS CANVASS Library (AID 1347369). Put shortly: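 This 72 hr qHTS scored MCF7 viability by CellTiterGlo luminescence, with 500 cells/well; bortezomib titration ran as control.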
Assay [9] is described as follows: qHTS for ATAD5 Antagonist screened against the NCATS CANVASS Library (AID 1347370). Further: nearly all actives have a fitted effect of over 65% in size. Further: potency means the concentration at half of the fitted maximal effect. Put shortly:
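HEK293T cells with a stably integrated ATAD5-controlled luciferase reporter were exposed to compounds (11-pt) alongside 10 uM 5-fluorouridine as ATAD5 stabilizer for 16hr at 37C. Viability was read by CellTiter-Fluor fluorescence, then ATAD5 by luminescence.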

Assay [10] is described as follows: J3T Cancer Cell Toxicity qHTS against the NCATS CANVASS Library (AID 1347371). Put shortly: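 Viability of the J3T glioma line from dog is scored by ATP luminescence after a 72 hr incubation with natural products.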
Assay [11] has as its target Nuclear receptor subfamily 1 group I member 3 (Homo sapiens) (UniProt Q14994). In words: qHTS for Constitutive Androstane Receptor (CAR) Antagonist screened against the NCATS CANVASS Library (AID 1347372).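 Further: cells stimulated with 50 nM CITCO agonist so inhibition reflects antagonism; series mostly up to about 46 µM.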 Summed up: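 HepG2 cells stably carrying hCAR and CYP2B6-2.2kb luciferase reporter, 2500 cells/well, compound with 50 nM CITCO agonist for 24hr at 37C. ONE-Glo luminescence measured CAR activity; CellTiter-Fluor read viability.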

For assay [12] the target is unchanged. In words: qHTS for Constitutive Androstane Receptor (CAR) Agonist screened against the NCATS CANVASS Library (AID 1347373).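 Further: every well also contained 1.5 µM PK11195 alongside the test compound.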 Summed up:
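CAR agonism is scored as CYP2B6-promoter luciferase induction in a double-stable transfected HepG2 line, where 1.5uM PK11195 is included in each well. Compounds were tested over a 24hr exposure.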

A short description of assay [13]: 10-beta competent E. coli microbial cell viability qHTS against the NCATS CANVASS Library (AID 1347376). Further: series mostly up to about 46 µM. Summed up: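 Cytotoxicity toward competent E. coli is scored from cellular ATP content via BacTiter-Glo luminescence following overnight compound exposure at 37C, 5% CO2.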
The nature of assay [14]: qHTS for H2AX Agonists against the NCATS CANVASS Library (AID 1347378).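 Further: phospho-H2AX S139 level in CHO-K1 lysates by TR-FRET emission ratio.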 Summed up:
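Signal is the 665/620 nm emission ratio from europium cryptate and d2 antibody pair, rising with S139-phosphorylated H2AX. CHO-K1 cells saw test agents for 3 hr at 37C; detection ran 24 hr at room temperature.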

Assay [15] is described as follows: qHTS for Inflammasome Signaling Inhibitors: IL-1-beta AlphaLISA screen against the NCATS CANVASS Library (AID 1347379).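 Further: human THP-1 cells primed with LPS then triggered with ATP.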 Put shortly:
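Human THP-1 cells were pretreated 1 hr at 37 °C with compounds (up to 57.5 uM final), then stimulated with LPS (250 ng/mL final) and ATP (1.25 mM final). Secreted IL-1B was read by AlphaLISA after 16 hr.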

A short description of assay [16]: Cytotoxicity qHTS for assessment of Hepg2 cells membrane integrity screened against the NCATS CANVASS Library (AID 1347387). Put shortly: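 Fluorescence proportional to lysed-cell number, from LDH leaking out of HepG2 cells exposed 5 hr at 37C to 0.59 nM - 46 uM compound (11-point qHTS), is measured after 10 min with CytoTox-ONE.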
Assay [17] is described as follows: Vero-766 cells viability qHTS against the NCATS CANVASS Library: Counterscreen for Zika virus inhibition assay (AID 1347394). Further: series mostly up to about 46 µM; nearly all actives have a fitted effect of over 60% in size. Summed up:
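Counterscreen for toxicity: Vero 766 cells exposed 72 h to an 11-point compound series, viability by CellTiter-Glo.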

Assay [18] in a line: Viability qHTS for inhibitors of the SERCaMP assay screened against the NCATS CANVASS Library (AID 1347400). Further: series mostly up to about 92 µM; nearly all actives have a fitted effect of over 70% in size. Summed up:
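Cytotoxicity counter-screen: ATP content (CellTiter-Glo luminescence) of SH-SY5Y-GLuc SERCaMP MJH297 cells after 48 h at 37C with compounds in an 11-point qHTS series.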

Assay [19] can be described thus: Redox Reaction Profiling qHTS: Assay Interference Panel against the NCATS CANVASS Library (AID 1347401). Summed up: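 Compounds in 11-point series incubated with 5 uM resazurin and 200 uM DTT in 50 mM HEPES pH 7.3, 50 mM NaCl. Resorufin fluorescence (Ex 525/Em 598) read before and after 15 min in the dark.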
Assay [20] is described as follows: Secretion counterscreen for inhibitors of the SERCaMP assay screened against the NCATS CANVASS Library (AID 1347390).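 Further: light from luciferase secreted into medium read as a measure of general secretion; series mostly up to about 77 µM.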 Summed up:
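Natural products are titrated in an 11-point series up to 77 uM onto SH-SY5Y-GLuc STOP cells for 20 h. Secreted reporter activity is measured as coelenterazine-driven luminescence, with Brefeldin A on each plate.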
In general terms: A counterscreen serves to expose hits that act by an unwanted route or on another target.

Records with an inconclusive call do not appear. Calls of active or inactive are those of the source. The call rests on the fitted dose curve; in most records, active means well fitted curve in the direction sought with a large enough effect; inconclusive means small, poorly fitted or top-dose-only effect, or another doubt; inactive means no such curve, though single readings can be large; an effect the other way counts as inactive or inconclusive. Peptide text beside a SMILES is read from it. * marks the point of attachment. Hexanoyl = CCCCCC(=O)*

Sequence of Nuclear receptor subfamily 1 group I member 3 (Homo sapiens) (Q14994 whole entry, looked up): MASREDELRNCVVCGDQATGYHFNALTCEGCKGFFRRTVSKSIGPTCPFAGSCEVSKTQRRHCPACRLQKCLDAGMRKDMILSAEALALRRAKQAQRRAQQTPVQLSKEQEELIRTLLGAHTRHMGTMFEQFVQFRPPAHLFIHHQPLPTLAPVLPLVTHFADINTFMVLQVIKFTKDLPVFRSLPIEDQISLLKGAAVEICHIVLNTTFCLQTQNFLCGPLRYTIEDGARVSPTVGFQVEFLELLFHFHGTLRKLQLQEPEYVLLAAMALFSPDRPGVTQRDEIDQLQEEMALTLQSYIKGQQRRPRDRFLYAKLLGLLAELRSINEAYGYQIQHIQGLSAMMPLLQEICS

With `C=C1[C@@]2(C)CC3C4(C)CCC(O)C(C)(C)C4CCC3(C)[C@]1(C(=O)OC)C(=O)C(C)(O)C2=O` (stereo partly drawn), the Potency result in assay [1], in assay [3], in assay [4], in assay [6], in [7] and in [8] was “inactive” throughout. The Potency result in assay [9], in assay [10], in assay [11], in assay [12], in assay [14] and in assay [15] was “inactive” in each case. Moreover, the Potency entry in assay [17], in assay [18] and in assay [19] was “inactive” in each case. The compound was classed as inactive in [2], in [5], in assay [13] and in assay [16].

`C[C@H](c1cnc(N)[nH]1)c1ccc(O)c2[nH]cc(-c3cnc(-c4c[nH]c5ccccc45)c(=O)[nH]3)c12`: the Potency entry in [1], in assay [3], in assay [4], in [7], in [8] and in [9] was “inactive” in each case. Also, the Potency result in assay [10], in [11], in [12], in [14], in [20] and in assay [17] was “inactive” in each case. Moreover, the Potency entry in [18] was “inactive”. Besides, the outcome in assay [2], in assay [5], in assay [13] and in assay [16] was inactive.

Consider `Cc1cc(O)cc2c1C(=O)c1c(O)cc(O)cc1C2=O`, for which the Potency result in assay [1], in assay [3], in assay [4], in [6], in assay [7] and in assay [8] was “inactive” each time. Besides, the Potency result in [9], in [10], in assay [11], in assay [12], in assay [14] and in [15] was “inactive” in each case. The Potency result in [20], in assay [17], in assay [18] and in assay [19] was “inactive” throughout. Also, the outcome in [2], in [5], in assay [13] and in assay [16] was inactive.

Turning to `O=C1OC(CCO)c2cccc(O)c21` (stereo not drawn), the Potency entry in assay [1], in assay [3], in assay [4], in [6], in assay [7] and in assay [8] was “inactive” each time. The Potency entry in assay [9], in [10], in assay [11], in [12], in assay [14] and in assay [15] was “inactive” each time. Further, the Potency entry in assay [17], in assay [18] and in assay [19] was “inactive” in each case. Moreover, the compound was called inactive in [2], in [5], in [13] and in assay [16].

In the case of `COC(=O)c1cccc2oc(-c3cccc4oc(-c5c(C)cccc5O)nc34)nc12`, the Potency entry in [1], in assay [3], in assay [4], in [6], in assay [7] and in assay [8] was “inactive” throughout. Further, the Potency entry in assay [10], in assay [11], in assay [14], in assay [15], in assay [20] and in [18] was “inactive” throughout. In [19], the Potency result is “inactive”. Besides, the outcome in [2], in [5], in assay [13] and in assay [16] was inactive. Also, the Potency in assay [9] was 8.31 µM (active).

Consider `CCCCCC(=O)N[C@@H](CC(C)C)C(=O)N[C@H](C=O)CCC(=O)O` (Hexanoyl-Leu-Glu-aldehyde), for which the Potency result in assay [1], in assay [3], in [4], in assay [6], in [7] and in assay [8] was “inactive” throughout. Further, the Potency entry in [9], in assay [10], in assay [11], in [12], in assay [14] and in assay [15] was “inactive” each time. In addition, the Potency result in [20], in assay [17], in assay [18] and in [19] was “inactive” each time. Further, the outcome in [2], in assay [5], in assay [13] and in assay [16] was inactive.

For the origin of these results see PubChem BioAssay (NCATS).
